# Compound activity: PubChem, several laboratories
# In the library only some 2.4% were active in any assay of this set; here they are far more common.
# MLLE-PAM2 inh = blocks PAM2 peptide binding to the PABP1 MLLE domain; P11940; GST-MLLE / FITC-PAM2 fluorescence polarization; inhibition, % at 20 µM; actives 0.36% (n = 360,000); in the data active = inhibition above about 35%, passing the limit was not always enough;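 note: plate controls were DMSO wells with GST-MLLE for no effect and wells lacking GST-MLLE protein for full effect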
# Target sequence (P11940 whole entry, looked up, the tested form may be a part): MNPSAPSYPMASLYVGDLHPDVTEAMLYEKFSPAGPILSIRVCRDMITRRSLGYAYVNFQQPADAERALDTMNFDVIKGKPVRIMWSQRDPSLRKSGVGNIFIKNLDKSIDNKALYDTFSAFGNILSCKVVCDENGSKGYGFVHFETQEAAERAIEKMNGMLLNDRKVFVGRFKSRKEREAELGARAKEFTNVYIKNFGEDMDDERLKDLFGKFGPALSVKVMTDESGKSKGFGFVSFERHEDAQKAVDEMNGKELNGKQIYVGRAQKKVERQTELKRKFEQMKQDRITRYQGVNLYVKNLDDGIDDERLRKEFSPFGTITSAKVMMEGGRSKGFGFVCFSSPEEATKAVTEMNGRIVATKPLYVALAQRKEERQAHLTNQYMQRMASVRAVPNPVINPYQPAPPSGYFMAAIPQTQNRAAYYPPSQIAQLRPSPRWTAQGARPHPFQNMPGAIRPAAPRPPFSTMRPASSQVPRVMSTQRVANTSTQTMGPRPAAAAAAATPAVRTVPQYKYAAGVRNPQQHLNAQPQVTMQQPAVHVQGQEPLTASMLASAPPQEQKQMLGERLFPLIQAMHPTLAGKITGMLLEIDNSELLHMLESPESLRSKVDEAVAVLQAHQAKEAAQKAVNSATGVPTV
# PABP FP inh = PABP-poly(A) binding inhibition | P11940 | PABP-poly(A) RNA binding, fluorescence polarization | calls only at 35 µM | actives 1% (n = 290,000);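 note: calls also rest on retests at 20 µM and on dose response follow-up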
# eIF4H inh = inhibitors of RNA binding by human eIF4H; Q15056; eIF4H fluorescence polarization binding assay; inhibition, % at 35 µM; actives 0.94% (n = 290,000); AID 2012;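 note: calls also rest on retests at 20 µM and on dose response follow-up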
# PHOSPHO1 inh = blocks human PHOSPHO1 phosphatase activity | Q8TCT1 | recombinant PHOSPHO1, absorbance phosphatase assay | inhibition, % at 13.3 µM | actives 1.1% (n = 290,000) | AID 1565; in the data active = inhibition above about 60%
# HMGR II inh = E. faecalis class II HMG-CoA reductase inhibition | purified E. faecalis HMGR, NADPH absorbance 340 nm kinetic | actives 0.41% (n = 190,000) | AID 1066 | inhibition, % at 10 µM;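 active = inhibition above a set limit, the median over all tested compounds plus 3 SD, cut at about 9.5% in these data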;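 note: enzyme runs in reverse so mevalonate oxidation gives rising NADPH absorbance; 0% = complete reaction with DMSO and 100% = background rate lacking mevalonate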
# An asterisk follows results filed as active; i = inactive; / = not tested or not shown; + = active, no number. Unless noted, the rule behind the calls is not given here.
SMILES,MLLE-PAM2 inh,PABP FP inh,eIF4H inh,PHOSPHO1 inh,HMGR II inh
CC(Oc1ccccc1)C(=O)Nc1cccc([N+](=O)[O-])c1 (configuration not stated),6,i,1,60*,-6
O=C(Nc1cccs1)Nc1c(F)c(F)c(F)c(F)c1F,43*,i,53,-20,-8
O=C(c1ccc(COc2ccccc2[N+](=O)[O-])o1)N1CCCCCC1,20,i,-2,1,12*
O=C(N/N=C/c1ccco1)c1cc(-c2cccc3ccccc23)n[nH]1,3,i,0,-32,0
Cc1ccc(S(=O)(=O)Nc2ccc3cn[nH]c3c2)cc1C,12,/,/,/,/
Cc1ccccc1Nc1nc(N)[nH]c(=O)c1N=O,45*,/,/,/,/
Cc1cc(O)c(CN(C)C)c2c1C(=O)/C(=C/c1ccco1)O2,22,+,94*,26,/
CC(=O)Nc1cccc(NC(=O)Nc2ccc(C(C)=O)cc2)c1,5,i,-2,-14,3
CCOC(=O)c1c(S(=O)(=O)NCC(=O)Nc2cccc(C)c2)c(C)n(C)c1C,7,/,/,70*,/
CN(C)S(=O)(=O)c1ccc2nnn(O)c2c1,13,i,-8,6,1
OCCC1CN(Cc2cnc(-c3ccccc3)s2)CCN1Cc1ccccc1 (configuration not stated),-7,i,-7,54,0
CC(=O)N/C(=C/c1ccc2c(c1)OCO2)C(=O)NCc1ccccc1,-8,i,-6,29,0
CC(C)c1nc(SCC(=O)c2ccc(F)cc2)c2ccccc2n1,37*,i,-4,-46,-10
Cc1c(NC(=O)c2cccc(NC(=O)C(C)Oc3ccccc3)c2)c(=O)n(-c2ccccc2)n1C (configuration not stated),-14,/,/,/,/
CCCn1c(N)c(C(=O)COC(=O)c2c(C)noc2C)c(=O)n(C)c1=O,-13,i,-10,-7,0
COc1cccc(NC(=O)C2CCCCC2)c1,5,i,-5,2,-4
OCC[C@H]1C[C@H](O)[C@@H](O)[C@@]2(OCCCc3ccccc32)O1,3,/,/,/,/
O=C(Nc1ccccc1)N1CCCC2CCCCC21 (configuration not stated),9,i,5,7,-5
O=C(NC(=S)N1CCN(Cc2ccc3c(c2)OCO3)CC1)c1cccc(Br)c1,8,+,+,-13,1
CON(c1nc(Cl)nc(N(C)C)n1)S(=O)(=O)c1ccc(C)cc1,-2,i,7,14,/
Cn1cccc1Cc1nnc(SCC(=O)N2CCN(c3ccccc3)CC2)n1-c1ccc(F)cc1,-44,i,-10,70*,-4
CC(C)(C)c1ccc2cccc(F)c2n1,4,/,/,/,/
O=[N+]([O-])c1ccc(C2=NN(c3ccccc3)C(c3ccco3)C2)cc1 (configuration not stated),-95,+,104*,22,/
CCCCC(=NCCc1c(C)[nH]c2ccc(OC)cc12)C1=C(O)CC(c2ccccc2)CC1=O (configuration not stated),-3,i,-7,20,5
CCOC(=O)CSc1nnc(-c2ccccc2NC(=O)c2ccccc2)o1,-8,i,-1,14,-2
SMILES,MLLE-PAM2 inh,PABP FP inh,eIF4H inh,PHOSPHO1 inh,HMGR II inh
O=C(c1ccc2c(=O)n(C3CCCC3)c(=S)[nH]c2c1)N1CCc2ccccc21,-57,i,-3,63*,0
Cc1cccc2c(-c3ccccc3)cc(=O)[nH]c12,4,i,-5,-35,-2
Nc1nnc(CC(=O)N/N=C/c2ccc(-c3ccc(F)cc3)o2)s1,-16,i,-1,-64,/
COC(=O)c1cccc(N(CC(=O)NC2CCCC2)C(=O)CNC(=O)c2cccs2)c1,-1,i,-6,19,/
CC(=O)Nc1ccc(SC[C@H](Cc2ccccc2)N2CC[C@@H](C(C)(C)C)CCC2=O)cc1,42*,/,/,/,/
CCC(=O)N1CCCC(C)(C(=O)NS(=O)(=O)c2cccs2)C1 (configuration not stated),-9,/,/,/,/
Cc1ccc(C(=O)N[C@H](C(=O)Nc2cccc(S(=O)(=O)N3CCOCC3)c2)C(C)C)cc1,-1,/,/,/,/
S=c1[nH]nc(-c2ccccc2)n1C1C=CCCC1 (configuration not stated),23,i,-5,92*,-6
Cc1ccccc1-c1csc(N)n1,26,/,/,/,/
CSC1=NC2C(N1)N(C)C(=O)N2C (configuration not stated),-103,i,-1,78*,-4
O=C(O)CC(Cn1[nH]nnc1=S)c1ccccc1 (configuration not stated),-77,i,-5,94*,-5
CCn1c2ccccc2c2cc(NC(=O)CSc3nnc(-c4cccc(OC)c4)n3N)ccc21,-29,i,6,28,1
Cc1ccc(OCCOc2ccc(S(=O)(=O)N3CCCC3)cc2C(N)=O)cc1,-6,/,/,/,/
COc1cc(S(=O)(=O)Nc2ccc3cn[nH]c3c2)ccc1Cl,-4,i,-9,-28,12*
Cc1cccc(C2Nc3cccc4cccc(c34)N2)c1,-6,i,53*,-5,/
COCCN(C(=O)COC(=O)c1ccccc1NCc1ccco1)c1c(N)n(Cc2ccccc2)c(=O)[nH]c1=O,-16,/,/,/,/
Cc1ccc(C2=NN(S(=O)(=O)c3ccccc3)C(c3ccco3)C2)cc1 (configuration not stated),2,/,/,/,/
CCCCc1cc(=O)oc2cc(C)cc(OC(C)C(=O)NCc3cccnc3)c12 (configuration not stated),5,i,1,42,/
O=[N+]([O-])/C(=C\Nc1ccccc1Cl)S(=O)(=O)c1ccccc1,2,i,3,87*,18*
COc1ccc(/C=C2\CCOC2=O)cc1,25,i,7,25,-8
O=C(C[n+]1cccc(/C=N/O)c1)N1CCCc2ccccc21,12,i,-5,-8,-1
CC(C)c1ccc(C2NC(=S)NC3=C2C(=O)CC(C)(C)C3)cc1 (configuration not stated),-118,i,-10,-29,-7
Cc1ccccc1N=C(N)Nc1ccccc1C,58*,/,/,/,/
COc1n[nH]c(C(=O)NCc2ccccc2)c1[N+](=O)[O-],-7,i,-10,27,12*
COc1ccc(/C=C/C(=O)NC(=S)NNC(=O)Cc2cccs2)cc1,-43,i,20,96*,-5
COc1ccc(NC(=O)CSCC(=O)N(C)CC(=O)Nc2cccc3ccccc23)cc1,-32,/,/,/,/
